ChEMBL document CHEMBL1961873, “Compounds: GSK PKIS; Assays: Nanosyn kinase panel” (2012)

Tests used:
[1] = molecular target: Rho-associated protein kinase 1 (Homo sapiens) (UniProt Q13464); conditions: at 1 µM;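 note: reported values are mean percent inhibition of ROCK1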
[2] = molecular target: Rho-associated protein kinase 2 (Homo sapiens) (UniProt O75116); conditions: at 0.1 µM
[3] = molecular target: Rho-associated protein kinase 2 (Homo sapiens) (UniProt O75116); conditions: at 1 µM
[4] = molecular target: Ribosomal protein S6 kinase alpha-1 (Homo sapiens) (UniProt Q15418); conditions: at 0.1 µM
Sequence of Ribosomal protein S6 kinase alpha-1 (Homo sapiens) (Q15418 whole entry): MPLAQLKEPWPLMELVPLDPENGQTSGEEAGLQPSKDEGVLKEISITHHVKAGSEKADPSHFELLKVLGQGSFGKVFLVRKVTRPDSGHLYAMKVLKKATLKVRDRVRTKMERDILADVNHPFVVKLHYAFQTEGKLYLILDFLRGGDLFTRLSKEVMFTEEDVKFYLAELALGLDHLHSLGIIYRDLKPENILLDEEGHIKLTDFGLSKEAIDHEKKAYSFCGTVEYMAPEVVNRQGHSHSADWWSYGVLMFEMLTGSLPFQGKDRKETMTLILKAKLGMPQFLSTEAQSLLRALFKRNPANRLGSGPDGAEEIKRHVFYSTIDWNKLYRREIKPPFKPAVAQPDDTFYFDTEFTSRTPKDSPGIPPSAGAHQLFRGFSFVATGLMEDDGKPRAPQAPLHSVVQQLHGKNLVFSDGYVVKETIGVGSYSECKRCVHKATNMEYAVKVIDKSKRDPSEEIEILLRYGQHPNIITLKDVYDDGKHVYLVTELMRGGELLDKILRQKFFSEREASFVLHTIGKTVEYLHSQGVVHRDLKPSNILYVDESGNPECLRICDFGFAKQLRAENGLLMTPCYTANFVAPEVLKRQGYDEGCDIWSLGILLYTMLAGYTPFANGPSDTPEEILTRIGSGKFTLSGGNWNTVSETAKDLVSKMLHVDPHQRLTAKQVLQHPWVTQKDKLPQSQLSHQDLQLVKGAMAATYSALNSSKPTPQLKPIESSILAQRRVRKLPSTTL

[5] = molecular target: Ribosomal protein S6 kinase alpha-1 (Homo sapiens) (UniProt Q15418); conditions: at 1 µM
[6] = molecular target: Ribosomal protein S6 kinase alpha-3 (Homo sapiens) (UniProt P51812); conditions: at 0.1 µM
Sequence of Ribosomal protein S6 kinase alpha-3 (Homo sapiens) (P51812 whole entry): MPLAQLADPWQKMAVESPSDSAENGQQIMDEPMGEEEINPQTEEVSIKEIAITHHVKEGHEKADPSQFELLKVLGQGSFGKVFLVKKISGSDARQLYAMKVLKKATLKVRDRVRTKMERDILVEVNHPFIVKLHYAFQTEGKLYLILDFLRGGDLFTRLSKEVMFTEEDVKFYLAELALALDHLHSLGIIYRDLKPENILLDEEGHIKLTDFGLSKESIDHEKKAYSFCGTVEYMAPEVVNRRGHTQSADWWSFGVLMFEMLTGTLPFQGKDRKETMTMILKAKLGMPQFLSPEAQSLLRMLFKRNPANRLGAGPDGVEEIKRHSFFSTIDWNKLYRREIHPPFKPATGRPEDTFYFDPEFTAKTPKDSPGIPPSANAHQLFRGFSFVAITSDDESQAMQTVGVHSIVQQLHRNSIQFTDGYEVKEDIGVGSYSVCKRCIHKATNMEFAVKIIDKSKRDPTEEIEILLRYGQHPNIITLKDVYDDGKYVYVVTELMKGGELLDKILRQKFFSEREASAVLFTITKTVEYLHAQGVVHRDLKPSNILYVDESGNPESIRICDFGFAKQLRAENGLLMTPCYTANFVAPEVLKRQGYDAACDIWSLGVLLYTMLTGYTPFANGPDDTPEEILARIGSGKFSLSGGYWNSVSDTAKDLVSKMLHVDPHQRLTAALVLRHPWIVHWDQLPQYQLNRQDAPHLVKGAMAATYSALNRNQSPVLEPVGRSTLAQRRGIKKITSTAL

[7] = molecular target: Ribosomal protein S6 kinase alpha-3 (Homo sapiens) (UniProt P51812); conditions: at 1 µM
[8] = molecular target: Ribosomal protein S6 kinase alpha-2 (Homo sapiens) (UniProt Q15349); conditions: at 0.1 µM
[9] = molecular target: Ribosomal protein S6 kinase alpha-2 (Homo sapiens) (UniProt Q15349); conditions: at 1 µM
[10] = molecular target: Ribosomal protein S6 kinase alpha-6 (Homo sapiens) (UniProt Q9UK32); conditions: at 0.1 µM
[11] = molecular target: Ribosomal protein S6 kinase alpha-6 (Homo sapiens) (UniProt Q9UK32); conditions: at 1 µM
[12] = molecular target: T1, Serine/threonine-protein kinase Sgk1 (Homo sapiens) (UniProt O00141); conditions: at 0.1 µM
T1 sequence (whole entry): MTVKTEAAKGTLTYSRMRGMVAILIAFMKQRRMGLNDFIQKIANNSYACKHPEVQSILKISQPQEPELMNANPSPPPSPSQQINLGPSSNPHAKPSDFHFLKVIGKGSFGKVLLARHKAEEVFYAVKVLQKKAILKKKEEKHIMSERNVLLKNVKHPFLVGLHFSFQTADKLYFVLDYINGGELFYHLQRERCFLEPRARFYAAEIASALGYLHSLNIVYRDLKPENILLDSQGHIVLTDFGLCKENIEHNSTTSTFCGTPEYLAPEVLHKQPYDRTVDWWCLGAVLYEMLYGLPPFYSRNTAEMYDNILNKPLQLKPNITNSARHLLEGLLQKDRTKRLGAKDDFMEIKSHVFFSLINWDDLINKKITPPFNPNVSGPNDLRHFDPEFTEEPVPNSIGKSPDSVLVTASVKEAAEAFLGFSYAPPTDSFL

[13] = molecular target: T1, Serine/threonine-protein kinase Sgk1 (Homo sapiens); conditions: at 1 µM
[14] = molecular target: T2, Serine/threonine-protein kinase Sgk2 (Homo sapiens) (UniProt Q9HBY8); conditions: at 0.1 µM
T2 sequence (whole entry): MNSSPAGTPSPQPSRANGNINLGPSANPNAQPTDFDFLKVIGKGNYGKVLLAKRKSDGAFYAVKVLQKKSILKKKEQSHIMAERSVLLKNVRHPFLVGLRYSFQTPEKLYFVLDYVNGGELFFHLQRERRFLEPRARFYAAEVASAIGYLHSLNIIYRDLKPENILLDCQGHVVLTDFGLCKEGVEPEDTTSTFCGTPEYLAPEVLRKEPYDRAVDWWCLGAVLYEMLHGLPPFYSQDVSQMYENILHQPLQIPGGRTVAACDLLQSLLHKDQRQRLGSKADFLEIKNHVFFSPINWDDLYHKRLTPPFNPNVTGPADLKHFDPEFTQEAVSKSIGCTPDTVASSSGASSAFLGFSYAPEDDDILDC

[15] = molecular target: T2, Serine/threonine-protein kinase Sgk2 (Homo sapiens); conditions: at 1 µM
[16] = molecular target: T3, Serine/threonine-protein kinase Sgk3 (Homo sapiens) (UniProt Q96BR1); conditions: at 0.1 µM
T3 sequence (whole entry): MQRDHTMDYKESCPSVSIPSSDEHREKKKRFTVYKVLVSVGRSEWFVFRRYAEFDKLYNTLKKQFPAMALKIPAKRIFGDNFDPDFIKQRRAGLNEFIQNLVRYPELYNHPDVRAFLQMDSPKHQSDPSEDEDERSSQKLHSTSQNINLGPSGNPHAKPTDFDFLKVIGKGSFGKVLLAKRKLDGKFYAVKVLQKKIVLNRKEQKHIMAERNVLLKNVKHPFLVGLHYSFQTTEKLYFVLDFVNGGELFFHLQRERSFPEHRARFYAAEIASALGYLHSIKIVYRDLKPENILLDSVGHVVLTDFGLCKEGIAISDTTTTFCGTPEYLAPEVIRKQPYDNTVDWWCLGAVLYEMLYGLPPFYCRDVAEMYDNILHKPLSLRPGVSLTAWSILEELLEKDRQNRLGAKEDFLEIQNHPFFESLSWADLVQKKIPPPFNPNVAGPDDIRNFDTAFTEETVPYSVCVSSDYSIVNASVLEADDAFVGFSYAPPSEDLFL

[17] = molecular target: T3, Serine/threonine-protein kinase Sgk3 (Homo sapiens); conditions: at 1 µM
[18] = molecular target: 5'-AMP-activated protein kinase catalytic subunit alpha-1 (Homo sapiens) (UniProt Q13131); conditions: at 0.1 µM
Sequence of 5'-AMP-activated protein kinase catalytic subunit alpha-1 (Homo sapiens) (Q13131 whole entry, looked up): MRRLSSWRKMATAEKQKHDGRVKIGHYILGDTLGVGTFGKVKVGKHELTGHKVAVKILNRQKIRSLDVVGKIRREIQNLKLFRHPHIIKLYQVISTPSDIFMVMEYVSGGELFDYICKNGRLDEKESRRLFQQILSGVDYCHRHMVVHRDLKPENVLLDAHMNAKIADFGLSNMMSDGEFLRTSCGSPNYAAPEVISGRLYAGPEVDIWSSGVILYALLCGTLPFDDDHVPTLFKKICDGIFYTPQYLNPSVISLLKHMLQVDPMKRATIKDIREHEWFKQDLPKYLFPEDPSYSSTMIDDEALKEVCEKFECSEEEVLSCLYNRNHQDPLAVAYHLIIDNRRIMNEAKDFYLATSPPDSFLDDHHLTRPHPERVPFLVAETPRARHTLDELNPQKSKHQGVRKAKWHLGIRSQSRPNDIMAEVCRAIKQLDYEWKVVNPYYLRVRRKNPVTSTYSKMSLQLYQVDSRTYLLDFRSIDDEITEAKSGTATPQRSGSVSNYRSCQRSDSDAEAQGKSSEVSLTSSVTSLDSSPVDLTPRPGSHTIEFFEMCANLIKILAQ

[19] = molecular target: 5'-AMP-activated protein kinase catalytic subunit alpha-1 (Homo sapiens) (UniProt Q13131); conditions: at 1 µM
[20] = molecular target: 5'-AMP-activated protein kinase catalytic subunit alpha-2 (Homo sapiens) (UniProt P54646); conditions: at 0.1 µM;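 note: mean inhibition measured on the AMPK complex of alpha2, beta1 and gamma1 subunits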

Sequence of Rho-associated protein kinase 2 (Homo sapiens) (O75116 whole entry, looked up): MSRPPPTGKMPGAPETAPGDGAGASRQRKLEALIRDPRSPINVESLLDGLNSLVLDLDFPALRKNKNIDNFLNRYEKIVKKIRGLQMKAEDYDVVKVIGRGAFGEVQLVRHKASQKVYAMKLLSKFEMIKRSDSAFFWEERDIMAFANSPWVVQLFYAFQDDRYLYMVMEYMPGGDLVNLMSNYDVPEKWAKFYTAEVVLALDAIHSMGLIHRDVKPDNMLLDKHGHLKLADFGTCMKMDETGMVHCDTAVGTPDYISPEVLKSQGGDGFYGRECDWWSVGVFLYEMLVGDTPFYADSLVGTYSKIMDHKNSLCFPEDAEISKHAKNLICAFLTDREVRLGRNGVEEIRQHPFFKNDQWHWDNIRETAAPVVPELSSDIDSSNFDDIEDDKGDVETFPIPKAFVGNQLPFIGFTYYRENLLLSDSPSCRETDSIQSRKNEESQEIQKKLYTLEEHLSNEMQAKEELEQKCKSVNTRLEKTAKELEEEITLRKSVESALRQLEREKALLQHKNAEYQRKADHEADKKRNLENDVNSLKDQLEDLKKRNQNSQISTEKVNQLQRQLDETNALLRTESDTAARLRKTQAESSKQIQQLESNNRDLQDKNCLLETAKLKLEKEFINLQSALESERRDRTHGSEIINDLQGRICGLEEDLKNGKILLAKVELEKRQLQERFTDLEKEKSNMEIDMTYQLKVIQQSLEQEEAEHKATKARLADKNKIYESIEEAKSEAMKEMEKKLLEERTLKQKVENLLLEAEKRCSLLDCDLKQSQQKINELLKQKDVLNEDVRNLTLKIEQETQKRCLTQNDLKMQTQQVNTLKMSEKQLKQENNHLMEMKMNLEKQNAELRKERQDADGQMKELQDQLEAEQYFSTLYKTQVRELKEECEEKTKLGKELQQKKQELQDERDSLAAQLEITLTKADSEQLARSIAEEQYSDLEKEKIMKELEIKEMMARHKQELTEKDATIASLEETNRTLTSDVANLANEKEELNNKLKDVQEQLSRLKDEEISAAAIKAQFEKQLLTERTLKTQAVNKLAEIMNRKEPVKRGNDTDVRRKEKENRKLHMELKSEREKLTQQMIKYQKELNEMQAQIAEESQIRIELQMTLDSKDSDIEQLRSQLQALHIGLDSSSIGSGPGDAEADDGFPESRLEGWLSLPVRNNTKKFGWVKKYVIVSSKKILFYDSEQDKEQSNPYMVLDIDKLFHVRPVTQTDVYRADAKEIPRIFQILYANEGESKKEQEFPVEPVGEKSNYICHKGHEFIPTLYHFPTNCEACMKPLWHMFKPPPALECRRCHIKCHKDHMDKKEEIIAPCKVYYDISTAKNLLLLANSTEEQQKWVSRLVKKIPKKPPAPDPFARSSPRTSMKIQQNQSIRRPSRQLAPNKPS
Sequence of Rho-associated protein kinase 1 (Homo sapiens) (Q13464 2-1354 limits assumed): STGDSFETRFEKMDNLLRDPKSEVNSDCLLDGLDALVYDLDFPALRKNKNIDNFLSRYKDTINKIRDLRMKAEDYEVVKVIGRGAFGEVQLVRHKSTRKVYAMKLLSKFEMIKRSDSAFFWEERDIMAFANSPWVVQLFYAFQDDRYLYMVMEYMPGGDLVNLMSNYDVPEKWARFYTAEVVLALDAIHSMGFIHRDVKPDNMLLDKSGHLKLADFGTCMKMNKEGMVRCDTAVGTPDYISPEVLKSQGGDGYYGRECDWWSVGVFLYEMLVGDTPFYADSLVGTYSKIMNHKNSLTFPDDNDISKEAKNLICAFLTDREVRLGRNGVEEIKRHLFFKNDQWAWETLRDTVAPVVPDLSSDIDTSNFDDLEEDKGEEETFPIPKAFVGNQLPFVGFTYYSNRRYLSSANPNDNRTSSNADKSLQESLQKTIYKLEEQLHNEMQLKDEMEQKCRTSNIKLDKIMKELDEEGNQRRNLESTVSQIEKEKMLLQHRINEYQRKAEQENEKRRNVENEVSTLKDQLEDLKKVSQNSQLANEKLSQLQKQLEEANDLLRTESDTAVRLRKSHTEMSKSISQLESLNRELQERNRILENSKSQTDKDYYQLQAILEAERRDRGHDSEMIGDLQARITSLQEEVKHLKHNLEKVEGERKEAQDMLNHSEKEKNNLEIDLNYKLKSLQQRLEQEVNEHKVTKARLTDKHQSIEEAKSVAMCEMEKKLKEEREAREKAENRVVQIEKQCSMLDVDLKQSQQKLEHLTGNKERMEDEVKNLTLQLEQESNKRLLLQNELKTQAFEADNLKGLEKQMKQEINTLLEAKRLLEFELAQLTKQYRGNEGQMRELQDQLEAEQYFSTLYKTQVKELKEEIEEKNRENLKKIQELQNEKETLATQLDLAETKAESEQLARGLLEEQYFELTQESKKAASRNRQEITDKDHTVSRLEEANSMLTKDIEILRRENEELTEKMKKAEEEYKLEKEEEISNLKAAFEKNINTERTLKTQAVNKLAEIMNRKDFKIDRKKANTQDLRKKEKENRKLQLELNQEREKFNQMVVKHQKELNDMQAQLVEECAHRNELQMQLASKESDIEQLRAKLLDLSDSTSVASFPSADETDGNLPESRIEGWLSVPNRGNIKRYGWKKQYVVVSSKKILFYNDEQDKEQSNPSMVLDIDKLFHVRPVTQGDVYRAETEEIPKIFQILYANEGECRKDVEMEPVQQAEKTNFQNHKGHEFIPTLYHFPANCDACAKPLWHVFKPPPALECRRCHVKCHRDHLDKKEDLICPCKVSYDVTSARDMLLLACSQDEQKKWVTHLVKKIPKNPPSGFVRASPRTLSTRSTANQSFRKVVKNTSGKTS

Compound	inhibition [1] [%]	inhibition [2] [%]	inhibition [3] [%]	inhibition [4] [%]	inhibition [5] [%]	inhibition [6] [%]	inhibition [7] [%]	inhibition [8] [%]	inhibition [9] [%]	inhibition [10] [%]	inhibition [11] [%]	inhibition [12] [%]	inhibition [13] [%]	inhibition [14] [%]	inhibition [15] [%]	inhibition [16] [%]	inhibition [17] [%]	inhibition [18] [%]	inhibition [19] [%]	inhibition [20] [%]
O=C1NC(=O)C(N2CCc3ccccc32)=C1c1ccc(Cl)cc1	2.06	2.69	1.72	1.94	0.4	2.23	1.24	2.52	2.25	2.11	1.19	2.14	2.97	2.07	1.86	3.22	3	0.74	4.36	4.52
CNC(=O)c1cncc(/C=C/c2c(Cl)cccc2Cl)c1	1.88	0.61	1.93	1.04	4.53	0.14	1.94	1.97	2.54	0.73	1.63	-0.87	-0.45	0.49	0.48	1.43	2.18	2.85	3.59	6.15
CCCN1CCC(Oc2cc(Nc3nc(Nc4cccc(F)c4C(N)=O)c4cc[nH]c4n3)c(OC)cc2Cl)CC1	8.85	1.22	7.48	0.01	7.33	0.89	3.26	-0.12	0.95	1.35	4.14	0.54	0.96	0.41	1.93	-0.88	-2.21	3.28	8.12	1.83
Cc1ccc(NC(=O)c2ccnc(N3CCCC3)c2)cc1-c1ccc(C(=O)NCC2CC2)cc1	7.68	5.19	7.89	3.15	5.01	2.42	6.09	3.89	5.23	2.53	4.24	5.73	4.14	2.67	6.84	1.32	1.99	6.18	7.1	6.89
COc1ccc(-c2coc3ncnc(N)c23)cc1	3.53	3.52	1.94	1.72	0.94	1.05	1.66	2.4	2.21	1.93	2.17	2.68	1.67	-1.21	-0.41	2.69	2.97	2.92	3.4	4.54
Nc1nc(-c2ccccn2)c(-c2ccc3ncccc3n2)s1	2.15	2.83	6.38	1.17	3.4	0.06	1.07	1.71	1.96	0.91	0.55	4.14	2.85	0.04	1.55	2.89	1.48	0.55	2.96	
COC(=O)Nc1nc2cc(Oc3ccc(NC(=O)Nc4cccc(C(=O)O)c4)cc3)ccc2[nH]1	1.55	2.14	5.7	1.21	2.55	1.11	1.31	0.86	2	0.08	1.45	1.3	1.96	1.67	1.89	-2.29	2.6	1.04	4.37	-4.37
COc1cc2ncn(-c3cc(O[C@@H](C)c4ccccc4Cl)c(C(N)=O)s3)c2cc1OC	3.27	3.27	5.4	1.94	4.51	1.79	5.13	3.03	6.66	1.81	6.8	3.98	4.72	4.32	3.95	4.22	7.31	3.57	10.6	1.04
O=C1Nc2ccc(C(=O)c3ccco3)cc2C1=Cc1cc(Cl)c(O)c(Cl)c1	7.03	2.19	12.1	3.17	11.9	0.85	6.32	1.45	9.07	1.47	12	1.08	5.11	1.59	3.35	1.55	2.25	4.48	21.4	3.01
CC(=O)Nc1cccc(C#Cc2cncnc2Nc2ccc(OCc3cccc(F)c3)c(Cl)c2)n1	1.22	3.13	6.65	3.35	5.09	1.72	4.03	-1.11	0.12	0.1	-0.14	1.53	5.43	1.09	-1	2.07	4.12	-0.86	3.32	-1.09
Nc1ncnc2occ(-c3ccc(NC(=O)Nc4cccc(C(F)(F)F)c4)cc3)c12	19	11.1	46.9	4.59	33.8	2.15	26.1	7.44	52.9	-0.29	9.85	4.14	3.96	3.57	4.73	6.15	2.94	1.82	5.16	2.97
COC(=O)Nc1nc2cc(Oc3cccc(NC(=O)Nc4cc(C(F)(F)F)ccc4F)c3)ccc2[nH]1	0.94	-1.5	-0.89	0.53	0.21	0.36	1.19	-0.64	2	-0.63	1.04	0.32	0.41	-2.66	-3.24	-0.34	-0.49	1.64	0.51	0.44
O=C1NC(=O)C(c2cccc(Cl)c2)=C1Nc1ccc(O)c(Cl)c1	0.49	-0.28	-2.05	1.2	7.59	1.93	14.1	3.16	19.8	3.63	21.5	2.17	0.01	0.49	3.67	-0.12	-0.88	1.08	8.5	0.44
